# Laboratory results from PubChem BioAssay (NCATS).
# Inconclusive results are not listed. Values without a mark were called inactive. The source made the active and inactive calls. The call rests on the fitted dose curve; in most records, active means well fitted curve in the direction sought with a large enough effect; inconclusive means small, poorly fitted or top-dose-only effect, or another doubt; inactive means no such curve, though single readings can be large; an effect the other way counts as inactive or inconclusive.
# Target: Ubiquitin carboxyl-terminal hydrolase 1 (Homo sapiens) (UniProt O94782)
# Assay: Inhibitors of USP1/UAF1: Pilot qHTS (AID 504865); further: nearly all actives have a fitted effect of over 35% in size; further: potency means the concentration at half of the fitted maximal effect;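 on activity change, negative = inhibition: rhodamine fluorescence freed from ubiquitin-rhodamine substrate followed over time; top concentration of the series differs between compounds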
# Conditions: purified USP1/UAF1, Ub-rhodamine cleavage fluorescence; series mostly up to 54.9 µM; activity change, negative = inhibition: at the top concentration
# Method in brief: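 In 50mM HEPES pH 7.8 containing 0.5mM EDTA, 1mM TCEP, 0.1 mg/ml BSA and 0.01% Tween-20, 1nM USP1/UAF1 is exposed to compound for 15 min, then Ub-Rho (150nM final) is added and fluorescence is read over time.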
# On the % scale 0 is the no-effect control and ±100 the full control effect.
# Sequence of Ubiquitin carboxyl-terminal hydrolase 1 (Homo sapiens) (O94782 whole entry, looked up): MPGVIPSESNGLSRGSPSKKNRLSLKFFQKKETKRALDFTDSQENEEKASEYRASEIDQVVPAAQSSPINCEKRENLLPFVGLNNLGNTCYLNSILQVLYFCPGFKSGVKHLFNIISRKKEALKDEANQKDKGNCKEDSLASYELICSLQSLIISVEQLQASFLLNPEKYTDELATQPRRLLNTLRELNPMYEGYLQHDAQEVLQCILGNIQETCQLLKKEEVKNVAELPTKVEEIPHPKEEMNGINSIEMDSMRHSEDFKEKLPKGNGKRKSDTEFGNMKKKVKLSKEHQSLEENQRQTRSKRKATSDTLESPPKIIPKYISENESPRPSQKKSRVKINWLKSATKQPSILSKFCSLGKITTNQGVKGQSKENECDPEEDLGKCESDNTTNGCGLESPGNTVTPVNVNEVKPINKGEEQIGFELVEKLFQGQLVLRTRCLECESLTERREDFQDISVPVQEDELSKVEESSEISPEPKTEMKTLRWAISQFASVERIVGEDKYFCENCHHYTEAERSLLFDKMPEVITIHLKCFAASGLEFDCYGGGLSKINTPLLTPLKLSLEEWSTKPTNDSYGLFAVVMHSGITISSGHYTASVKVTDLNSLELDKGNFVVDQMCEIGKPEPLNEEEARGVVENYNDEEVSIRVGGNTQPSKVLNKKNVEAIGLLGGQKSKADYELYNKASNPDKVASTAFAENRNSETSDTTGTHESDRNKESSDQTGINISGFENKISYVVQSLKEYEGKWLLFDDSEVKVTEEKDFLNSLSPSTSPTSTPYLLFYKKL
SMILES,Potency,"activity change, negative = inhibition [%]"
COc1ccccc1-c1nc(NCc2cccs2)c2ccccc2n1,15.8 µM (active),–
COc1ccc(CNc2ncncc2-c2ccoc2)c(OC)c1,–,-10.9
CCNc1ncc2nc(-c3cccs3)c(=O)n(C[C@H]3CCCO3)c2n1,–,-3.77
COc1ccccc1-c1nccc(NCc2cccnc2)n1,–,-21
CCNc1ncc2nc(C)c(=O)n(CCOC)c2n1,–,-4.79
c1ccc(CNc2nc(-c3ccoc3)nc3ccccc23)cc1,–,-18.9
CN(Cc1ccco1)c1ncncc1-c1ccc2c(c1)OCO2,–,-16.7
CN(Cc1ccco1)c1ncncc1-c1cccnc1,–,-14.3
Cc1noc(C)c1-c1nc(N(C)C)c2ccccc2n1,–,-5.33
Cc1cnc(CNc2cc(-c3c(C)noc3C)ncn2)cn1,–,-10.4
CN(Cc1ccco1)c1nc(-c2ccc3c(c2)OCO3)nc2ccccc12,–,-20.3
N#Cc1cccc(-c2cncnc2NCCc2cnc[nH]2)c1,–,-7.28
O=c1c(-c2cccs2)nc2cncnc2n1-c1ccccc1,–,-12.9
COc1ccc(-c2nc3cnc(N4CCOCC4)nc3n(Cc3cccs3)c2=O)cc1,–,-7.82
COc1ccc2[nH]cc(CCNc3cc(-c4c(C)noc4C)ncn3)c2c1,–,-9.55
CS(=O)(=O)Nc1cccc(-c2cc(NCc3ccccc3)ncn2)c1,–,-16.8

SMILES,Potency,"activity change, negative = inhibition [%]"
COc1ccccc1-c1cncnc1NCc1ccccc1,–,-15.2
CCNc1ncc2nc(-c3cccs3)c(=O)n(-c3ccccc3)c2n1,–,-9.24
COc1cccc(-c2nccc(NCc3cnc(C)cn3)n2)c1,–,-17
CN(C)C(=O)c1ccc(-c2ccc3ncnc(NCCN4CCOCC4)c3c2)cc1,–,-11.5
COCCn1c(=O)c(-c2cccc(F)c2)nc2cncnc21,–,-18.6
COc1ccccc1-c1cc(Nc2ccn[nH]2)ncn1,–,-7.98
Cc1cnc(CNc2nc(-c3ccccc3Cl)nc3ccccc23)cn1,–,-23.9
CCNc1ncc2nc(-c3cccc(C#N)c3)c(=O)n(CCC#N)c2n1,–,-5.93
c1ccc(CNc2ccnc(-c3cccnc3)n2)cc1,–,-16.9
CN(C)C(=O)c1ccc(-c2cncnc2N(C)Cc2ccco2)cc1,–,-6.91
CN(C)c1nc(-c2ccccc2C(F)(F)F)nc2ccccc12,–,-17
COc1cccc(-c2cncnc2NCc2cccs2)c1,–,-13.5
COCCn1c(=O)cnc2cnc(N(C)C)nc21,–,-6.28
COc1ccc(CNc2ccnc(-c3cccnc3)n2)c(OC)c1,–,-8.12
Cc1cnc(CNc2ncnc3ccc(-c4ccc(C(=O)N(C)C)cc4)cc23)cn1,–,-8.94
COc1cccc(Cn2c(=O)cnc3cnc(Nc4ccccc4)nc32)c1,–,20

# Test system: not listed separately
# Assay: Primary qHTS for small molecule stabilizers of the endoplasmic reticulum resident proteome: Secreted ER Calcium Modulated Protein (SERCaMP) assay (AID 1508630)
# Conditions: SH-SY5Y GLuc-SERCaMP (Gaussia luciferase released on ER calcium loss) secretion, thapsigargin, luminescence; series mostly up to 38.4 µM; activity change, negative = inhibition: at the top concentration
# Method in brief: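 The SH-SY5Y reporter protocol was run at 3 concentrations up to 38.3 uM (primary) or 11 concentrations (follow-up): 16 h compound, 100 nM thapsigargin for 4 h, then extracellular luciferase luminescence.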
row,SMILES,"activity change, negative = inhibition [%]"
1,COc1ccccc1-c1nc(NCc2cccs2)c2ccccc2n1,-11.2
2,COc1ccc(CNc2ncncc2-c2ccoc2)c(OC)c1,-0.137
3,CCNc1ncc2nc(-c3cccs3)c(=O)n(C[C@H]3CCCO3)c2n1,-6.78
4,COc1ccccc1-c1nccc(NCc2cccnc2)n1,5.03
5,CCNc1ncc2nc(C)c(=O)n(CCOC)c2n1,3.29
6,c1ccc(CNc2nc(-c3ccoc3)nc3ccccc23)cc1,-12.3
7,c1csc(CNc2nc(-c3ccoc3)nc3ccccc23)c1,-21.6
8,N#Cc1cccc(-c2nc(NCc3cccs3)c3ccccc3n2)c1,-0.343
9,CN(Cc1ccco1)c1ncncc1-c1ccc2c(c1)OCO2,36.5
10,CN(Cc1ccco1)c1ncncc1-c1cccnc1,21.4
11,Cc1noc(C)c1-c1nc(N(C)C)c2ccccc2n1,-7.01
12,Cc1cnc(CNc2cc(-c3c(C)noc3C)ncn2)cn1,39.6
13,CN(Cc1ccco1)c1nc(-c2ccc3c(c2)OCO3)nc2ccccc12,-6.17
14,N#Cc1cccc(-c2cncnc2NCCc2cnc[nH]2)c1,-21.5
15,O=c1c(-c2cccs2)nc2cncnc2n1-c1ccccc1,41.6
16,COc1ccc(-c2nc3cnc(N4CCOCC4)nc3n(Cc3cccs3)c2=O)cc1,11.5
17,COc1ccc2[nH]cc(CCNc3cc(-c4c(C)noc4C)ncn3)c2c1,-6.77
18,CS(=O)(=O)Nc1cccc(-c2cc(NCc3ccccc3)ncn2)c1,-22.4
19,COc1ccccc1-c1cncnc1NCc1ccccc1,-28.5
20,CCNc1ncc2nc(-c3cccs3)c(=O)n(-c3ccccc3)c2n1,17.9

row,SMILES,"activity change, negative = inhibition [%]"
1,COc1cccc(-c2nccc(NCc3cnc(C)cn3)n2)c1,13.4
2,COc1ccc(CNc2ncncc2-c2ccc(N(C)C)cc2)c(OC)c1,-3.81
3,CN(C)C(=O)c1ccc(-c2ccc3ncnc(NCCN4CCOCC4)c3c2)cc1,-5.61
4,COCCn1c(=O)c(-c2cccc(F)c2)nc2cncnc21,12.9
5,Cc1noc(C)c1-c1nccc(Nc2ccc(F)cc2)n1,8.05
6,COc1ccccc1-c1cc(Nc2ccn[nH]2)ncn1,88.6
7,Cc1cnc(CNc2nc(-c3ccccc3Cl)nc3ccccc23)cn1,7.46
8,CCNc1ncc2nc(-c3cccc(C#N)c3)c(=O)n(CCC#N)c2n1,-11.2
9,c1ccc(CNc2ccnc(-c3cccnc3)n2)cc1,-16.9
10,CN(C)C(=O)c1ccc(-c2cncnc2N(C)Cc2ccco2)cc1,20.4
11,COc1ccccc1-c1cc(Nc2ccc(F)cc2)ncn1,-14.6
12,CN(C)c1nc(-c2ccccc2C(F)(F)F)nc2ccccc12,-16.2
13,COc1ccccc1-c1nc(N(C)Cc2ccco2)c2ccccc2n1,-29.3
14,COc1cccc(-c2cncnc2NCc2cccs2)c1,0.305
15,c1ccc(Nc2ncncc2-c2ccoc2)cc1,-9.06
16,COc1ccccc1CNc1ccnc(-c2c(C)noc2C)n1,29.1
17,COCCn1c(=O)cnc2cnc(N(C)C)nc21,-1.69
18,COc1ccc(CNc2ccnc(-c3cccnc3)n2)c(OC)c1,-12.5
19,Cc1cnc(CNc2ncnc3ccc(-c4ccc(C(=O)N(C)C)cc4)cc23)cn1,-28
20,COc1cccc(Cn2c(=O)cnc3cnc(Nc4ccccc4)nc32)c1,-13.4
